# Reference: PubChem BioAssay (NCATS)
# Results filed as inconclusive are left out. Where a call stands in place of a potency, no number is given. Activity calls are given as the source filed them. Calls come from the whole dose curve; as a rule, active = well fitted curve in the direction sought with a large enough effect; inconclusive = small, poorly fitted or top-dose-only effect, or another doubt; inactive = no such curve, though single readings can be large; an effect the other way counts as inactive or inconclusive.
# What was measured:
# [1] = test system: Nanoluciferase (engineered Oplophorus gracilirostris luciferase); test: Primary Nanoluciferase (NLuc) qHTS assay for identification of artifact compounds. (AID 1845222); details: NLuc-conditioned medium, Nano-Glo luminescence, 5 min; series mostly up to 54.1 µM; note: potency is the fitted concentration of half-maximal effect
# In short: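 Diluted conditioned medium from NLuc-expressing S16 cells treated with compounds for 15 min at room temperature, then Nano-Glo substrate added; luminescence read after 5 min. Percent inhibition versus no-enzyme and DMSO controls fitted to 4-parameter Hill equation.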
# [2] = Primary redox qHTS assay for identification of artifact compounds. (AID 1845223); details: Amplex Red/HRP redox cycling with DTT, fluorescence; series mostly up to 53.8 µM
# In short: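 Amplex Red (25 uM) and HRP (250 mU/mL) in HBSS, with compounds for 15 min, then 250 uM DTT for 30 min, room temperature, dark. Fluorescence 525/598 nm read; normalized to DMSO and 10 uM DA3003; Hill fit.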
# [3] = Quantitative High-Throughput drug screen in 47 multiple myeloma cell lines against the NCATS MIPE library collection: Karpas620_DSMZ cell viability assay (AID 1918959); details: Karpas620 myeloma viability, CellTiter-Glo ATP luminescence, 48 h; series mostly up to 45.8 µM; note: nearly all actives have a fitted effect of over 30% in size; note: potency is the fitted concentration of half-maximal effect
# In short: (§1)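 Myeloma cell lines, 500 cells per well, exposed to MIPE 4.0 library compounds for 48 h at 37C, 5% CO2. Viability from ATP by CellTiter-Glo luminescence; normalised to DMSO (100%) and media-only (0%) wells.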
# [4] = Quantitative High-Throughput drug screen in 47 multiple myeloma cell lines against the NCATS MIPE library collection: Delta47_JCRB cell viability assay (AID 1918925; note: nearly all actives have a fitted effect of over 45% in size; note: potency is the fitted concentration of half-maximal effect); details: Delta47 myeloma viability, CellTiter-Glo ATP, 48 h; series mostly up to 45.8 µM
# In short: (§2)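 Inhibition of cell viability is measured here. Each line was plated at 500 cells per well, treated with MIPE 4.0 drugs, kept 48 hours at 37C, then assayed for ATP content by CellTiter-Glo luminescence.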
# [5] = Quantitative High-Throughput drug screen in 47 multiple myeloma cell lines against the NCATS MIPE library collection: AMO1_DSMZ cell viability assay (AID 1918927; note: nearly all actives have a fitted effect of over 30% in size; note: potency is the fitted concentration of half-maximal effect); details: AMO1 myeloma cells viability, CellTiter-Glo ATP luminescence, 48 h; series mostly up to 45.8 µM
# In short: as §2
# [6] = Quantitative High-Throughput drug screen in 47 multiple myeloma cell lines against the NCATS MIPE library collection: ARD_JJKsccE7 cell viability assay (AID 1918929; note: potency is the fitted concentration of half-maximal effect); details: ARD myeloma cell line viability, CellTiter-Glo, 48 h; series mostly up to 45.8 µM
# In short: as §2
# [7] = Quantitative High-Throughput drug screen in 47 multiple myeloma cell lines against the NCATS MIPE library collection: FR4_PLB cell viability assay (AID 1918924; note: nearly all actives have a fitted effect of over 35% in size; note: potency is the fitted concentration of half-maximal effect); details: FR4_PLB myeloma cells viability, CellTiter-Glo ATP, 48 h; series mostly up to 45.8 µM
# In short: as §1
# [8] = Quantitative High-Throughput drug screen in 47 multiple myeloma cell lines against the NCATS MIPE library collection: EJM_DSMZ cell viability assay (AID 1918926; note: nearly all actives have a fitted effect of over 30% in size; note: potency is the fitted concentration of half-maximal effect); details: EJM myeloma cell viability, CellTiter-Glo ATP, 48 h; series mostly up to 45.8 µM
# In short: as §2
# [9] = Quantitative High-Throughput drug screen in 47 multiple myeloma cell lines against the NCATS MIPE library collection: ARP1_JJKsccF8 cell viability assay (AID 1918928; note: nearly all actives have a fitted effect of over 40% in size; note: potency is the fitted concentration of half-maximal effect); details: ARP1 myeloma cells viability, CellTiter-Glo ATP, 48 h; series mostly up to 45.8 µM
# In short: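 ATP readout (CellTiter-Glo), 48 h drug incubation, 37 °C/5% CO2, 500 cells per well; normalisation to DMSO (100%) and media-only (0%) controls.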
SMILES,Potency [1],outcome [2],Potency [3],Potency [4],Potency [5],Potency [6],Potency [7],Potency [8],Potency [9]
CC1CCN(c2cc(N3CCN(C)CC3)ccc2NC(=O)c2cc(C#N)c[nH]2)CC1,inactive,inactive,inactive,,,,,,
CCc1cccc(CC)c1NC(=O)N1Cc2[nH]nc(NC(=O)c3ccc(N4CCN(C)CC4)cc3)c2C1,inactive,inactive,,5.9 µM (active),7.43 µM (active),1.18 µM (active),,,
CCCCCOC(=O)Nc1nc(=O)n([C@@H]2O[C@H](C)[C@@H](O)C2O)cc1F (stereo partly drawn),,,inactive,inactive,inactive,inactive,inactive,inactive,inactive
C[C@@H]1C[C@H]2[C@@H]3CCC4=CC(=O)C=C[C@]4(C)[C@@]3(F)[C@@H](O)C[C@]2(C)[C@@]1(O)C(=O)CO,,,inactive,inactive,inactive,0.0093 µM (active),inactive,inactive,0.0235 µM (active)
CC1=C[C@@H]2[C@@H]([C@@H](O)C[C@@]3(C)[C@H]2C[C@@H](C)[C@]3(O)C(=O)CO)[C@@]2(C)Cc3cnn(-c4ccccc4)c3C=C12,inactive,,,,5.26 µM (active),0.0059 µM (active),,,
CCC(C)SSc1ncc[nH]1 (stereo not drawn),,,4.69 µM (active),10.5 µM (active),9.35 µM (active),5.26 µM (active),16.6 µM (active),13.2 µM (active),9.35 µM (active)
O=C(c1ccc(C(=O)N2CCC(N3CCCC3)CC2)c(Nc2ccccc2)c1)N1CCC(N2CCCC2)CC1,inactive,,inactive,inactive,inactive,inactive,,,5.26 µM (active)
CC(C)(C)c1nc(-c2cccc(NS(=O)(=O)c3c(F)cccc3F)c2F)c(-c2ccnc(N)n2)s1,inactive,,20.9 µM (active),3.32 µM (active),3.72 µM (active),18.7 µM (active),,,
CCCCn1c(=O)n(Cc2ccccc2F)c(=O)c2[nH]c(Cc3ccc(NC(C)=O)cc3)nc21,13.5 µM (active),inactive,inactive,inactive,,inactive,,,
Cc1cc(-c2ncc(CC(=O)Nc3ccc(-c4cnccn4)cn3)cc2C)ccn1,inactive,inactive,,14.8 µM (active),11.8 µM (active),9.35 µM (active),,,
CCCCC[C@H](O)C=C[C@H]1[C@H](O)CC(=O)[C@H]1CCCCCCC(=O)O,,,inactive,inactive,inactive,inactive,inactive,inactive,23.5 µM (active)
O=C(CCCN1CCN(c2ccc(F)cc2)CC1)NC1c2ccccc2CSc2ccccc21 (stereo not drawn),inactive,inactive,6.62 µM (active),5.26 µM (active),6.62 µM (active),3.32 µM (active),,,3.72 µM (active)
CNc1nc(Nc2ccc(C(=O)N3CCOCC3)cc2OC)ncc1Cl,inactive,inactive,inactive,inactive,inactive,,,inactive,
CC[C@H](C)C(=O)O[C@H]1C[C@H](O)C=C2C=C[C@H](C)[C@H](CC[C@@H](O)C[C@@H](O)CC(=O)O)[C@H]21,,,inactive,inactive,inactive,inactive,inactive,inactive,inactive
Cc1ccccc1C(C(=O)NC1CCCCC1)N(C(=O)CNc1ccc(C#N)cc1)c1cccc(F)c1 (stereo not drawn),inactive,inactive,inactive,,,inactive,,,
CN(C)CCN(C)C(=O)c1ccc(NC(=O)Nc2ccc(-c3nc(N4CCOCC4)c4ccn(CC(F)(F)F)c4n3)cc2)cc1,,,,0.0264 µM (active),0.418 µM (active),0.0235 µM (active),0.0372 µM (active),0.209 µM (active),0.0264 µM (active)
CNC1[C@H](O)C(O[C@@H]2C(O)C(O[C@H]3O[C@H]([C@@H](C)NC)CC[C@H]3N)[C@@H](N)C[C@H]2N)OC[C@]1(C)O (stereo partly drawn),,,inactive,inactive,inactive,inactive,inactive,inactive,inactive
Cn1cnc(-c2cc3nccc(Oc4ccc(NC(=S)NC(=O)Cc5ccccc5)cc4F)c3s2)c1,inactive,inactive,,,,18.7 µM (active),,,
Cc1ccc(S(=O)(=O)Nc2nc3ccccc3nc2Nc2ccc3nsnc3c2)cc1,,,,0.575 µM (active),0.512 µM (active),0.724 µM (active),6.45 µM (active),,7.24 µM (active)
CC(C)CN(C[C@@H](O)[C@H](Cc1ccccc1)NC(=O)O[C@H]1CO[C@H]2OCC[C@H]21)S(=O)(=O)c1ccc(N)cc1,,,inactive,1.48 µM (active),inactive,inactive,inactive,5.9 µM (active),
CC1(C)OC2CC3C4CC(F)C5=CC(=O)C=CC5(C)C4C(O)CC3(C)[C@]2(C(=O)CO)O1 (stereo partly drawn),,,inactive,inactive,inactive,0.0187 µM (active),inactive,,0.0209 µM (active)
CCOC(=O)N1CCN([N+]([O-])=NOc2cc(ON=[N+]([O-])N3CCN(C(=O)OCC)CC3)c([N+](=O)[O-])cc2[N+](=O)[O-])CC1,,,,4.69 µM (active),inactive,0.0526 µM (active),4.69 µM (active),2.64 µM (active),
O=c1[nH]c(=O)n([C@H]2C[C@@H](O)[C@@H](CO)O2)cc1C(F)(F)F,,,inactive,5.26 µM (active),,1.32 µM (active),inactive,1.66 µM (active),
NC(=O)c1ncn([C@@H]2O[C@H](CO)[C@@H](O)[C@@H]2O)n1,,,inactive,inactive,,inactive,inactive,inactive,
CC(=O)O[C@]1(C(C)=O)CC[C@H]2[C@@H]3C=C(Cl)C4=CC(=O)[C@@H]5C[C@H]5[C@]4(C)[C@@H]3CC[C@@]21C,,,,8.33 µM (active),10.5 µM (active),23.5 µM (active),inactive,11.8 µM (active),
CN1CC(=O)N2C(Cc3c([nH]c4ccccc34)[C@H]2c2ccc3c(c2)OCO3)C1=O (stereo partly drawn),,,inactive,inactive,inactive,inactive,inactive,,inactive
CC(C)=CCCC(C)=CCCC(C)=CCCC(C)=CCCC(C)=CCCC(C)=CCCC(C)=CCCC(C)=CCCC(C)=CCO,,,inactive,inactive,inactive,inactive,inactive,,inactive
C[C@]12CCC3=C4CCC(=O)C=C4CC[C@@H]3[C@H]1CC[C@@]2(O)CC#N,,,,inactive,,,inactive,inactive,inactive
C[C@H]1O[C@@H](n2cc(F)c(=O)[nH]c2=O)[C@H](O)[C@H]1O,,,,14.8 µM (active),,1.32 µM (active),inactive,inactive,inactive
